The record followed here is ChEMBL document CHEMBL1157539, “Thousands of chemical starting points for antimalarial lead identification” (Nature, 2010).

Holding throughout (type): functional
Test [1] deals with Plasmodium falciparum. In words: GSK_TCMDC: Inhibition of Plasmodium falciparum 3D7 in whole red blood cells, using parasite LDH activity as an index of growth. Test compounds present at 2uM.
Test [2] deals with Plasmodium falciparum. In words: GSK_TCMDC: Inhibition of Plasmodium falciparum Dd2 in whole red blood cells, using parasite LDH activity as an index of growth. Test compounds present at 2uM.
In the next test the test system is HepG2. In words: GSK_TCMDC: Percent inhibition of human HepG2 cell line. Test compounds present at 10uM.

For `Cl.Nc1cc(C(F)(F)F)ccc1Cl`, the Inhibition with Plasmodium falciparum [1] is recorded as 97%; in the test with Plasmodium falciparum [2], 0%; with HepG2, 8%.

As to `CO/C(=C\C=C\c1cc2cc(Cl)c(Cl)cc2[nH]1)C(=O)NCCCN1CCCC[C@H]1C`, the results for the Inhibition in the test on Plasmodium falciparum [1], in the test with Plasmodium falciparum [2] and in the test with HepG2 were 100%, 91% and 41%, respectively.

`N=C(/N=C(/NCCCCCCN/C(=N\C(=N)Nc1ccc(Cl)cc1)N1CCOCC1)N1CCOCC1)Nc1ccc(Cl)cc1`: the figures for the Inhibition with Plasmodium falciparum [1], with Plasmodium falciparum [2] and in the test with HepG2 were 93%, 91% and 0%, respectively.

Consider `COc1ccc2c(=NN=Cc3ccccc3F)cc(C)[nH]c2c1`, for which the Inhibition is listed as 90% in the test on Plasmodium falciparum [1], 12% in the test with Plasmodium falciparum [2] and 4% in the test with HepG2.

With `CCNc1cc(C(=O)N[C@@H](Cc2ccccc2)[C@H](O)CNC2(C)CCCCC2)cc(N2CCCCS2(=O)=O)c1.Cl`, the Inhibition in the test on Plasmodium falciparum [1] is recorded as 100%; in the test with Plasmodium falciparum [2], 98%; in the test with HepG2, 13%.

As for `O=C(Cn1c(SCc2cccc(F)c2F)cc(=O)c2ccccc21)N(Cc1ccc(-c2ccc(C(F)(F)F)cc2)cc1)C1CCN(CCO)CC1`, the Inhibition came out at 89% with Plasmodium falciparum [1], 81% with Plasmodium falciparum [2] and 50% in the test on HepG2.

As to `Clc1ccc(CNc2nc(NCCc3c[nH]cn3)nc(Nc3ccc4c(c3)OCO4)n2)cc1`, the Inhibition was determined as 84% with Plasmodium falciparum [1], 6% with Plasmodium falciparum [2] and 8% in the test on HepG2.

For the molecule `CC(=O)Nc1nc(C(=O)Nc2ccc(-c3ccc(-c4nc5cc(F)ccc5[nH]4)cc3)cc2)cs1`, the Inhibition in the test on Plasmodium falciparum [1] stood at 100%; in the test on Plasmodium falciparum [2], 33%; with HepG2 it was 17%.

For the molecule `CCc1cn2c3c(cc(C(=O)N[C@@H](Cc4cccc(F)c4)[C@H](O)CNC4CC4)cc13)N(C)S(=O)(=O)CC2.O=CO`, the Inhibition with Plasmodium falciparum [1] turned out to be 98%; in the test with Plasmodium falciparum [2] it was 98%; in the test with HepG2 it was 2%.

On to `N=C(N)NN=CC(=O)Nc1ccc(C(F)(F)F)cc1.O=S(=O)(O)O`, for which the Inhibition stood at 100% in the test with Plasmodium falciparum [1], 9% in the test on Plasmodium falciparum [2] and 5% with HepG2.

Turning to `Cc1c(OC(C)C)nc2ccccc2c1C(=O)N[C@H](c1cccc(F)c1)C1CC1`, the Inhibition in the test with Plasmodium falciparum [1] is 83%; in the test on Plasmodium falciparum [2], 34%; in the test with HepG2, 6%.

For `FC(F)(F)c1cccc(Nc2nc(-c3ccccc3)nc3ncccc23)c1`, the Inhibition in the test with Plasmodium falciparum [1] is listed as 97%; in the test with Plasmodium falciparum [2], 97%; in the test with HepG2 it was 17%.

As to `Cl.O=C(NC1CCC(CCN2Cc3cccc(F)c3C2)CC1)c1cccc(-c2cccnc2)c1` (stereo unspecified), the Inhibition in the test on Plasmodium falciparum [1] is on record as 98%; in the test with Plasmodium falciparum [2], 82%; in the test with HepG2 it was 16%.

For `COc1ccc(CCNc2nc(NCCc3cnc[nH]3)nc(NCc3cccc4ccccc34)n2)cc1OC`, the Inhibition in the test on Plasmodium falciparum [1] is 98%; in the test with Plasmodium falciparum [2] it was 16%; in the test with HepG2 it was 2%.

With `CC(Cc1ccc(OCCN2CCN(c3ccccc3)CC2)cc1)NCC(O)c1cccc(Cl)c1F.Cl` (stereo unspecified), the Inhibition in the test on Plasmodium falciparum [1] was determined as 92%; in the test on Plasmodium falciparum [2], 56%; in the test with HepG2, 40%.

Turning to `CCOc1ccc(NC(=O)c2ccc(NCCCN3CC(C)CC(C)C3)c([N+](=O)[O-])c2)cc1` (stereo unspecified), the values for the Inhibition in the test on Plasmodium falciparum [1], in the test with Plasmodium falciparum [2] and in the test on HepG2 were 100%, 60% and 3%, respectively.

As to `CC(C)N1CCN(C(=O)c2ccc(CNCCCN3CCN(c4ccccc4C(F)(F)F)CC3)s2)CC1.Cl`, the values for the Inhibition in the test on Plasmodium falciparum [1], with Plasmodium falciparum [2] and in the test with HepG2 were 98%, 42% and 32%, respectively.

Regarding `O=C(O)C(F)(F)F.O=S(=O)(NCCN1CCCC1)c1cccc(-c2ccc(CNC3Cc4ccccc4C3)cc2)c1`, the Inhibition with Plasmodium falciparum [1] is recorded as 99%; in the test with Plasmodium falciparum [2], 74%; with HepG2, 79%.

As for `COc1cc(F)c2nccc([C@@H](O)CN3CCC(NCc4ccc5c(n4)NC(=O)CS5)CC3)c2c1`, the results for the Inhibition with Plasmodium falciparum [1], with Plasmodium falciparum [2] and in the test on HepG2 were 100%, 25% and 23%, respectively.

With `Cn1c(Nc2cc(C(C)(C)C)on2)nc2cc(Nc3ccnc(Nc4cccc(CS(C)(=O)=O)c4)n3)ccc21`, the Inhibition is on record as 99% with Plasmodium falciparum [1], 94% in the test with Plasmodium falciparum [2] and 63% in the test with HepG2.

For `O=C(NCCCCN1CCC(c2ccc(-c3ccco3)cc2)CC1)c1ccc(NC(=O)c2ccc(Cl)cc2)cc1`, the Inhibition is recorded as 100% in the test with Plasmodium falciparum [1], 97% with Plasmodium falciparum [2] and 26% with HepG2.

As for `CN(C)c1ccc(-c2ccc(C(=O)NC3CCN(Cc4ccccc4)CC3)s2)cc1.O=C(O)C(F)(F)F`, the values for the Inhibition in the test with Plasmodium falciparum [1], with Plasmodium falciparum [2] and in the test on HepG2 were 92%, 10% and 20%, respectively.

As for `Cc1nc(C)c(CC(=O)Nc2cccc(-c3cccc(-c4nc5cccc(C)c5[nH]4)c3)c2)s1`, the Inhibition in the test on Plasmodium falciparum [1] stood at 92%; in the test on Plasmodium falciparum [2], 35%; in the test with HepG2, 43%.

Consider `Cc1nn(CC(C)C)c2sc(C(=O)N3CCN(S(=O)(=O)c4ccc(C#N)cc4)CC3)cc12`, for which the results for the Inhibition in the test on Plasmodium falciparum [1], in the test on Plasmodium falciparum [2] and in the test on HepG2 were 99%, 99% and 14%, respectively.

On to `N#Cc1ccc(CN2CCC(Oc3ccc(NC(=O)c4cccs4)cc3)C2)cc1.O=C(O)C(F)(F)F` (stereo unspecified), for which the figures for the Inhibition with Plasmodium falciparum [1], in the test on Plasmodium falciparum [2] and with HepG2 were 82%, 65% and 5%, respectively.

As to `N#Cc1ccc(NC(=O)Nc2ccc(OC(F)(F)F)cc2)cc1`, the Inhibition with Plasmodium falciparum [1] was found to be 98%; with Plasmodium falciparum [2], 91%; in the test with HepG2, 43%.

On to `Cc1nc(C)c(-c2ccc(C(F)(F)F)cc2)c(O)c1Br`, for which the figures for the Inhibition with Plasmodium falciparum [1], in the test on Plasmodium falciparum [2] and in the test with HepG2 were 98%, 96% and 0%, respectively.

Turning to `Cc1ccc2[nH]c(-c3cc(-c4cccc(CCN5CCOCC5)c4)cnc3N)nc2c1.O=C(O)C(F)(F)F`, the figures for the Inhibition with Plasmodium falciparum [1], in the test on Plasmodium falciparum [2] and in the test with HepG2 were 100%, 99% and 50%, respectively.

In the case of `Br.CCc1c(CCNCCCCCCNCCc2ccc(Br)cc2)ccc(O)c1O`, the Inhibition in the test on Plasmodium falciparum [1] was found to be 95%; in the test with Plasmodium falciparum [2] it was 1%; in the test on HepG2, 11%.

With `N=c1c2nc(-c3c(F)cccc3Cl)[nH]c(=O)c2[nH]c(=O)n1-c1ccccc1`, the Inhibition in the test with Plasmodium falciparum [1] came out at 95%; in the test on Plasmodium falciparum [2] it was 0%; with HepG2, 52%.

On to `COc1ccc2nccc([C@@H](O)CN3CCC(NC(=O)/C=C/c4ccnc5ccccc45)CC3)c2c1`, for which the values for the Inhibition with Plasmodium falciparum [1], in the test with Plasmodium falciparum [2] and in the test with HepG2 were 91%, 12% and 19%, respectively.

Consider `CC(CCc1ccccc1)NCC(O)c1ccc2c(c1)S(=O)(=O)c1ccccc1N2` (stereo unspecified), for which the figures for the Inhibition with Plasmodium falciparum [1], with Plasmodium falciparum [2] and with HepG2 were 95%, 4% and 17%, respectively.
